# PRMT1 FP inh – blocks human protein arginine methyltransferase 1. recombinant PRMT1, activity-based probe fluorescence polarization. 370,000 compounds, 1.3% hits. inhibition, % at 2.79 µM. Q99873. AID 652257;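 active means inhibition above about 21% made by adding two undisclosed values, limit read from the data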
# Target sequence (Q99873 whole entry, looked up): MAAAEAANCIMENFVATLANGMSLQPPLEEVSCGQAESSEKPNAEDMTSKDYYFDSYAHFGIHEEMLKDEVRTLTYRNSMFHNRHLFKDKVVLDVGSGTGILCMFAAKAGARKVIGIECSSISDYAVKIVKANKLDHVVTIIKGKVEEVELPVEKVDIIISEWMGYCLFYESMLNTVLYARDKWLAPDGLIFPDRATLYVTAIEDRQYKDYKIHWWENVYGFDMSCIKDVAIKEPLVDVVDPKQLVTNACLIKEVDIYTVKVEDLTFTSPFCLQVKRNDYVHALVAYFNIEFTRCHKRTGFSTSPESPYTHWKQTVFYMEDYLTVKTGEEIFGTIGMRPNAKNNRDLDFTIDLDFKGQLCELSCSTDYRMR
# LEDGF integ inh – blocks HIV-1 LEDGF/p75-dependent DNA integration; TR-FRET IN-LEDGF/p75 DNA integration, Eu/Cy5; inhibition, % at 3.7 µM; 370,000 compounds, 0.64% hits;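 active means inhibition above the screen-wide mean plus 3 SD, cut at about 13% in these data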;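 further: signal is the Cy5 over europium emission ratio at 671 and 618 nm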
# MBD2 DNA inh – MBD2-methylated oligo binding inhibition | inhibition, % at 4.4 µM | 370,000 compounds, 0.31% hits | Q9UBB5 | TR-FRET, MBD2 binding to methylated oligonucleotide; in the data active means inhibition above about 13%
# UHRF1 binding – human UHRF1 methylated DNA binding inhibitors. Q96T88. UHRF1 binding to methylated oligo, TR-FRET. inhibition, % at 4.4 µM. 370,000 compounds, 0.75% hits; in the data active means inhibition above about 21%;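 further: UHRF1 SRA domain binding a hemimethylated CpG hairpin DNA probe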
# IN multimer up – HIV-1 integrase multimerization activation, counter-screen; AID 1053131; TR-FRET HIV-1 integrase multimerization, biochemical; activation, % at 7.7 µM; shares compounds with LEDGF integ inh; 2,000 compounds, 17% hits; in the data active means activation above about 8.9%
# TRFRET interf – optically interferes with TR-FRET readout in LEDGF counter-screen; 2,000 tested, under 10 active; shares compounds with LEDGF integ inh; AID 1053135; TR-FRET optical interference counterscreen, HIV-1 IN multimerization; inhibition, % at 7.7 µM;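 active means inhibition above the mean over all tested compounds plus 3 SD, which no compound reached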
# LEDGF integ conf – confirmation of HIV-1 LEDGF/p75-dependent integration inhibitors | shares compounds with LEDGF integ inh | 2,000 compounds, 36% hits | TR-FRET LEDGF/p75-dependent HIV-1 integration, biochemical | inhibition, % at 3.7 µM | AID 1053136; in the data active means inhibition above about 14%
# A number is an active result; n = inactive; x = no result shown. A selection: hits, their analogues and other compounds. The true share with any hit is near 2.5%.
SMILES,PRMT1 FP inh,LEDGF integ inh,MBD2 DNA inh,UHRF1 binding,IN multimer up,TRFRET interf,LEDGF integ conf
Cc1ccc(S(=O)(=O)N(C)CC(=O)NCCCn2nc(C)cc2C)cc1,n,n,n,n,x,x,x
C/C(=N\NC(=O)c1ccccc1[N+](=O)[O-])c1ccc(Br)s1,n,58.7,n,n,n,n,n
O=C1CC(c2ccco2)CC(O)=C1C=Nc1cc(Cl)ccc1Cl (configuration not stated),n,20.8,n,24.4,n,n,21.4
Cc1nc(SCC(=O)O)c(C#N)c(-c2ccco2)c1C(=O)N(C)C,n,n,n,n,x,x,x
O=Cc1cc(N=Nc2ccccc2Cl)ccc1O,n,17,n,n,n,n,49
CC(C)Oc1ccc(CCC(=O)N/N=C/c2ccc3c(c2)OCO3)cc1,n,n,n,n,x,x,x
CNc1ccc(Br)cc(C(=O)/C=C/c2ccc3c(c2)OCO3)c1=O,25,19,n,n,n,n,36
O=C1CCC[C@H]2C[C@H](NCc3cccc(I)c3)CC[C@]23CCCN13,n,n,n,n,x,x,x
COc1ccc(S(=O)(=O)N2CCOCC2)cc1C(=O)Nc1cc(C)on1,n,86,n,n,n,n,n
COc1cc(OC)c2ccc(=O)oc2c1C(CCN1CCCC1)c1ccc2c(c1)OCO2 (configuration not stated),n,n,n,n,x,x,x
COc1ccc(-c2c(Cc3ccccc3)nc(NC(=O)c3ccccc3F)n2C)cc1,n,20,n,n,n,n,17
O=C(NC(=S)Nc1ccccc1O)c1ccc(Cl)cc1Cl,n,n,n,n,x,x,x
C[C@H]1CN([C@@H](C)CO)C(=O)CCCn2nncc2CO[C@H]1CN(C)C(=O)Nc1ccc2c(c1)OCO2,n,n,n,n,x,x,x
NC(=Nc1ccc(N)cc1)C(N)=Nc1ccc(N)cc1,n,39,n,n,n,n,n
CC1=NN(c2ccccc2)C(=O)/C1=C/N(C)C,n,n,n,n,x,x,x
c1coc(CSSCc2ccco2)c1,49,46,32,83,n,n,n
CC(Nc1cccc2ccccc12)C(=O)N/N=C/c1ccc([N+](=O)[O-])cc1 (configuration not stated),n,16,n,n,n,n,n
Cc1cc(-c2csc(NC(=O)C3=COCCO3)n2)c(C)n1C,n,43.0,n,n,n,n,46.6
Cc1nnc(N/N=C\c2ccc(-c3ccccc3[N+](=O)[O-])o2)n1N,n,43,n,n,n,n,n
COc1cccc(-c2cnc3c(NC=O)cc(-c4ccoc4)cn23)c1,n,13,n,n,n,n,n
CCc1ccc(N2CC(C(=O)OC)CC2=O)cc1 (configuration not stated),n,n,n,n,x,x,x
Cc1cc(C)n(CCNc2nc3nonc3nc2N2CCCCC2)n1,n,n,n,n,x,x,x
CC(C)CNC(=O)OCc1cn(Cc2cc(F)ccc2F)nn1,n,n,n,n,x,x,x
C/C=C(\C)CN1CCCC(CO)(Cc2ccccc2)C1 (configuration not stated),n,14,n,n,n,n,n
NC(=O)/C(=C\c1ccc([N+](=O)[O-])o1)c1ccco1,n,22,n,n,n,n,28
N#Cc1c(NC(=O)CSc2ncnc3sccc23)oc(-c2ccco2)c1-c1ccco1,n,27,n,n,14,n,58
CC(C)c1ccc(NC(=O)C2(C)Cc3c(-c4ccc5c(c4)OCO5)ccnc3O2)cc1 (configuration not stated),n,n,n,n,x,x,x
CCS(=O)(=O)N1CCC2(CC1)OCCN2S(=O)(=O)c1ccccc1,n,26,n,n,n,n,n
C=CCc1c(Cl)nc(C)nc1NCc1ccccc1,n,n,n,n,x,x,x
O=C(CNC(=O)c1ccccc1Br)NCC(c1ccco1)N1CCCCC1 (configuration not stated),n,n,n,n,x,x,x
